This is an account of results in PubChem BioAssay.

The target of test [1] is Tumor necrosis factor receptor superfamily member 10B (Homo sapiens) (UniProt O14763). In words: viability loss of caspase-8 NB7 cells with TRAIL – with/without TRAIL, luminescence panel, confirmation (AID 651596). Conditions: NB7 neuroblastoma + caspase-8, TRAIL sensitization, NB7 Caspase-8, with TRAIL, mean of runs, at 10 µM, stronger effect = higher value.
Test in test [2]: as above
The following applies: NB7 neuroblastoma + caspase-8, without TRAIL, NB7 Caspase-8, without TRAIL, mean of runs, at 10 µM.

Tumor necrosis factor receptor superfamily member 10B (Homo sapiens), sequence (O14763 whole entry, looked up): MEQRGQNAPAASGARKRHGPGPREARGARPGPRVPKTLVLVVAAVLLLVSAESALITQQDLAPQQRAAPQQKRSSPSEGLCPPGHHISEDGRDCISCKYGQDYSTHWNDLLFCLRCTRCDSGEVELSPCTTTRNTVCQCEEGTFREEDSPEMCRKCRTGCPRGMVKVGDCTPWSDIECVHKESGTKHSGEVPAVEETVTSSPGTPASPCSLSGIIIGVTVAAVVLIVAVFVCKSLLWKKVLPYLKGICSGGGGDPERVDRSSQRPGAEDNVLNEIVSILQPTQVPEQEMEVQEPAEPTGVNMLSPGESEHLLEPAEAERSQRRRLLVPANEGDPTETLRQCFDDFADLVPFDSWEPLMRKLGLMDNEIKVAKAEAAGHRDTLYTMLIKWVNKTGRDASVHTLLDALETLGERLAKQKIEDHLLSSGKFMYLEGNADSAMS

Take `Cc1ccc(NC(=O)CSc2nn(-c3ccccc3)c(=S)s2)cc1S(=O)(=O)N(C)C`: the activity in test [1] worked out at 22.1%; in test [2] it was 17.6%.
In the same order, the values of `COc1ccc(C(=O)Nc2ccccc2C(=O)N/N=C/c2cccc3ccccc23)cc1` are 98.8% and 95.8%.
In the same order, the values of `COc1ccccc1/C=C/C(=O)Nc1ccc2c(c1)OCCO2` are 66.6% and 73.5%.
In the same order, the values of `COc1ccc2c(c1OC)C(=O)N(c1cccc(C)c1)C2` are 66.9% and 57.9%.
In the case of `Fc1ccc(-c2cnn3c(-c4cccs4)ccnc23)cc1`, the activity in test [1] came out at 61.2%; in test [2], 59.4%.
In the same order, the values of `CCOc1ccc(OCC)c(NC(=O)C2CCN(c3nn4c(=O)cc(C)nc4s3)CC2)c1` are 82% and 81.3%.
On to `Cc1nc2c(ccc3nc(NC(=O)c4ccc5c(c4)OCCO5)sc32)s1`, for which the activity in test [1] was found to be 82.8%; in test [2] it was 84.3%.
On the same counts, the results for `C=CCNC(=O)c1ccc2c3n(nc2c1)-c1ccccc1CO3` are 89.8% and 90.5%.
On the same counts, the results for `CCOc1ccccc1CNC(=O)C1CCN(c2nnc(C)c3c(C)n(-c4ccc(C)cc4)nc23)CC1` are 48.9% and 63.5%.
On the same counts, the results for `Cc1cccc(-n2ncc3c(NC4CCCCC4)ncnc32)c1` are 66.7% and 54.5%.
For `Cc1cccc(NC(=S)NC(=O)c2ccc(-c3ccccc3)cc2)n1`, the activity stood at 55.5% in test [1] and 55.3% in test [2].
`Nc1c(N(CCC2=CCCCC2)C(=O)COc2ccc(F)cc2)c(=O)[nH]c(=O)n1Cc1ccccc1`: the activity is 27.3% in test [1] and 23% in test [2].
On the same counts, the results for `C#CCSc1nnc(-c2ccc(OC)cc2)o1` are 97.1% and 89.3%.
In the same order, the values of `COC(=O)c1c(NC(=O)c2nc3ccccc3s2)sc2c1CC(C)(C)NC2(C)C` are 87.8% and 98.3%.
Turning to `CN(C)C(=O)N1CCN(c2nc(-c3ccccc3)cs2)CC1`, the activity stood at 43.7% in test [1] and 48.5% in test [2].
In the same order, the values of `C(=Cc1nc2ccccc2o1)c1ccc2c(c1)OCO2` are 86.1% and 84%.
`O=C(Nc1ccc(-c2nc3ccccc3o2)cc1)C1CCCO1` (stereo unspecified): the activity in test [1] stood at 51.7%; in test [2] it was 43%.
With `Cc1ccc(-c2csc(NC(=O)CSc3nnc4c(n3)[nH]c3ccccc34)n2)cc1`, the activity in test [1] was determined as 42.5%; in test [2], 24.3%.
As for `O=C(/C=C\Nc1ccccn1)c1ccc(Cl)cc1`, the activity in test [1] amounted to 77.2%; in test [2], 63.3%.
On the same counts, the results for `O=C1CN(C(=O)Cn2ncc(Cl)c(Cl)c2=O)c2ccccc2N1` are 99.4% and 99.5%.
On the same counts, the results for `CC1CCN(c2ccc(-c3ccc(NC(=O)C(F)(F)F)cc3)nn2)CC1` are 94.6% and 96%.
On the same counts, the results for `O=C(Nc1nc2cc3c(cc2s1)OCCO3)c1cccs1` are 66.6% and 64.6%.
With `COc1cc(NC(=O)c2cc3cccc(OC)c3o2)cc(C(=O)Nc2cccc(C(F)(F)F)c2)c1`, the values for the activity in test [1] and in test [2] were 36.8% and 33.5%, respectively.
As for `CCc1ccc(C(=O)Nc2nnn(CC)n2)cc1`, the activity in test [1] was determined as 73.6%; in test [2], 75.5%.
On the same counts, the results for `O=C(NC(=S)Nc1nc2ccc(F)cc2s1)c1ccco1` are 85.3% and 77.4%.
On the same counts, the results for `COc1ccc(/C(N)=N/OC(=O)c2ccc3ccccc3c2)cc1OC` are 99% and 98%.
As for `Cc1nc(N)nc(N)c1-c1ccc([N+](=O)[O-])cc1`, the values for the activity in test [1] and in test [2] were 71.8% and 81.2%, respectively.
Regarding `Cc1cccnc1Nc1nc(-c2ccccn2)cs1`, the results for the activity in test [1] and in test [2] were 38.4% and 63.1%, respectively.
As for `Cc1ccc(OCCSCc2nnc(NC(=O)Nc3cccc(Cl)c3)s2)cc1`, the activity stood at 36.6% in test [1] and 43.7% in test [2].
For `COc1cccc(/C=C/C(=O)Nc2ccc3c(c2)OCCO3)c1OC`, the activity is 83.7% in test [1] and 82% in test [2].
In the same order, the values of `Nc1nc(=S)c2ncn([C@@H]3O[C@H](CO)[C@@H](O)[C@H]3O)c2[nH]1` are 70.6% and 73.5%.
In the same order, the values of `CC(O)CC(=O)OC[C@]12CC[C@H]3[C@@](C)(CC[C@H]4C(C)(C)CCC[C@]34C)[C@@H]1CC(C1=CC(=O)OC1O)O2` (stereo partly specified) are 87.1% and 93%.
For `Cc1ccc(/C=N/Nc2nnc(Cl)c3ccccc23)cc1`, the activity turned out to be 82.6% in test [1] and 73.8% in test [2].
On the same counts, the results for `O=C(NC(=S)Nc1ccccn1)c1ccccc1` are 77.8% and 76.8%.
As for `O=C(Nc1ccc2ccccc2c1)c1ccc(Cl)cc1Cl`, the activity in test [1] worked out at 63.9%; in test [2] it was 60.5%.
In the same order, the values of `COc1ccc(C2=NN(C(=O)COC(=O)c3ccc(S(C)(=O)=O)c([N+](=O)[O-])c3)C(c3ccco3)C2)cc1` (stereo unspecified) are 92.5% and 98.5%.
In the same order, the values of `O=C(Nc1ccccn1)c1sc2cccc(F)c2c1Cl` are 82.7% and 76.6%.
Turning to `O=C(Nc1nc2ccccc2[nH]1)c1ccc(F)cc1`, the activity in test [1] stood at 90.8%; in test [2], 91%.
On the same counts, the results for `Cc1ccc(OCc2nc(-c3ccccn3)no2)c(Br)c1` are 59.6% and 56.6%.
In the same order, the values of `COC(=O)c1ccc2c(c1)C(C)(C)C(/C=C/c1ccc(O)cc1)=[N+]2C` are 43.9% and 76.1%.
`CCOc1ccc(C(=O)Nc2nnc(SCC(=O)NCC3CCCO3)s2)cc1` (stereo unspecified): the results for the activity in test [1] and in test [2] were 96.1% and 96.3%, respectively.
As to `CCOc1ccc(C(=O)Nc2nnc(NC(=S)Nc3ccccc3)s2)cc1`, the activity in test [1] was 59.8%; in test [2], 61.6%.
On the same counts, the results for `NC(=S)NN=C1c2ccccc2-c2c(F)c(F)c(F)c(F)c21` are 72.1% and 71.4%.
In the case of `Cc1onc(-c2ccccc2Cl)c1C(=O)O/N=C(\N)c1cccc([N+](=O)[O-])c1`, the activity in test [1] was determined as 92.2%; in test [2], 93.3%.
Consider `O=C(Nc1ccccc1)c1nc[nH]c1C(=O)Nc1ccccc1F`, for which the activity came out at 62% in test [1] and 62.5% in test [2].
In the same order, the values of `Brc1ccc(-c2cn3ccccc3n2)s1` are 52.6% and 38.7%.
In the same order, the values of `O=C(N/N=C/c1ccc(Br)s1)c1ccccn1` are 44.5% and 46.6%.
On the same counts, the results for `C=CCOc1ccc(/C=C/C(C)=N\O)cc1` are 57.2% and 71.7%.
